# Test results as given in PubChem BioAssay (NCATS).
# Inconclusive results are not listed. A number with no mark means an inactive call. The call rests on the fitted dose curve; in most records, active means well fitted cell-killing curve with a large enough effect; inconclusive means small, poorly fitted or top-dose-only effect, or effect the other way; inactive means flat fitted curve, though single readings scatter. Where a SMILES comes first, the peptide text is derived from it. The star is where a group is joined. PhAc = O=C(Cc1ccccc1)*
# System: SKOV3
# Experiment: Primary qHTS to identify gynecologic anti-cancer compounds using libraries of approved drugs and bioactive compounds (AID 1345084); further: nearly all actives have a fitted effect of over 55% in size
# Conditions: Gynecologic cancer cell panel viability, ATPlite luminescence, 48 h; series mostly up to 57.5 µM; activity change, negative = cytotoxicity: at the top concentration
# Procedure, shortened: (§1)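 Five-concentration response, 48 h; readout is ATP-driven luciferase luminescence.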
# On the % scale 0 is the no-effect control and ±100 the full control effect.
row,SMILES,"activity change, negative = cytotoxicity"
1,O=C(CC1CC(c2ccc(F)cc2F)=NO1)N1CCOCC1 (stereo unspecified),0%
2,COC(=O)C1=CO[C@@H](O[C@@H]2O[C@H](CO)[C@@H](O)[C@H](O)[C@H]2O)[C@@H]2[C@@H](C(=O)O)CC[C@H]12,3.06% [at 25.3 µM]
3,C[C@@H]1O[C@@H](OC2C(CO)OC(OCC3OC(OC(=O)[C@]45CCC(C)(C)CC4C4=CCC6[C@@]7(C)CC[C@@H](O)[C@](C)(C(=O)O)C7CC[C@@]6(C)[C@]4(C)CC5)C(O)C(O)C3O)C(O)C2O)[C@H](O)[C@H](O)[C@H]1O (stereo partly specified),5.25% [at 11.6 µM]
4,OC[C@H]1O[C@@H](OC[C@H]2O[C@@H](OCc3ccccc3)[C@H](O)[C@@H](O)[C@@H]2O)[C@H](O)[C@@H](O)[C@@H]1O,-1.09% [at 25.3 µM]
5,COC1OC(O)C2(CCC3(O2)C(C)CC2OC(=O)C4(C)CCCC3(C)C24)C1O (stereo unspecified),6.97% [at 38.5 µM]
6,C=C1C(OC(C)=O)C(=O)C2C(C)(C)C(O)CCC2(C)C1CC(OC(C)=O)/C(C)=C/COC(C)=O (stereo unspecified),-12.8% [at 25.3 µM]
7,C/C(=C\CO)CC/C=C(\C)C(=O)O[C@@H]1O[C@H](CO)[C@@H](O)[C@H](O)[C@H]1O,-4.8% [at 38.5 µM]
8,CC(=O)c1c(C)cccc1O[C@@H]1O[C@H](CO)[C@@H](O)[C@H](O)[C@H]1O,-2.82% [at 38.5 µM]
9,CC(=O)O[C@@H]1C=C2[C@H](CC[C@@]3(C)[C@@]2(O)CC[C@H]2Cc4c([nH]c5ccccc45)[C@@]23C)O[C@@H]1C(C)(C)O,-5.55% [at 25.3 µM]
10,C=CC1(C)CC=C2C(CCC3C(C)(C(=O)O)CCCC23C)C1 (stereo unspecified),31.7%
11,CC(C)c1ccc2c(c1)C(=O)CC1C(C)(C(=O)O)CCCC21C (stereo unspecified),0% [at 38.5 µM]
12,CC(C)CC(=O)O[C@@H]1O[C@H](CO)[C@@H](O[C@H]2O[C@H](C)[C@@H](N[C@H]3C=C(CO)[C@@H](O[C@H]4O[C@H](CO)[C@@H](O[C@H]5O[C@H](CO)[C@@H](O[C@H]6O[C@H](CO)[C@@H](O)[C@H](O)[C@H]6O)[C@H](O)[C@H]5O)[C@H](O)[C@H]4O)[C@H](O)[C@H]3O)[C@H](O)[C@H]2O)[C@H](O)[C@H]1O,18.6% [at 11.6 µM]

# System: Tov-21-G
# Experiment: as above
# Conditions: Gynecologic cancer cell panel viability, ATPlite luminescence, 48 h; series mostly up to 57.5 µM; activity change, negative = cytotoxicity: at the top concentration
# Procedure, shortened: as §1
row,SMILES,"activity change, negative = cytotoxicity"
1,COC1CC(O[C@H]2CC[C@@]3(C)C(=CC[C@]4(O)C3[C@H](O)[C@@H](O)[C@]3(C)[C@@H]([C@H](C)O)CC[C@@]34O)C2)OC(C)C1OC1CC(OC)C(OC2CC(OC)C(OC3OC(C)C(OC4OC(CO)C(O)C(O)C4O)C(OC)C3O)C(C)O2)C(C)O1 (stereo partly specified),-0.0649% [at 11.6 µM]
2,C=C1CCC2[C@](C)(CO)CCC[C@@]2(C)[C@@H]1CCC1=CCOC1=O (stereo partly specified),-3.53% [at 38.5 µM]
3,C=C1CCC[C@]2(C)CC[C@@](O)(C(=C)C(=O)O)C[C@@H]12,-13%
4,CC1CC(=O)[C@]2(O)C(C(=O)OCCc3ccc(O)cc3)=CO[C@@H](O[C@@H]3O[C@H](CO)[C@@H](O)[C@H](O)[C@H]3O)[C@H]12 (stereo partly specified),2.67% [at 25.3 µM]
5,COC(=O)C1=COC(O[C@@H]2O[C@H](CO)[C@@H](O)[C@H](O)[C@H]2O)[C@@H]2[C@@](C)(O)[C@@H](OC(=O)/C=C/c3ccccc3)C[C@]12O (stereo partly specified),-0.584% [at 25.3 µM]
6,CCC[C@H](N[C@@H](C)C(=O)N1[C@H](C(=O)O)C[C@@H]2CCCC[C@@H]21)C(=O)O,16%
7,CC1OC(OC2C(OC(=O)[C@]34CCC(C)(C)C[C@H]3C3=CCC5[C@@]6(C)CC[C@H](OC7OC(C(=O)O)C(O)C(O)C7O)C(C)(C)C6CC[C@@]5(C)[C@]3(C)CC4O)OC(CO)C2O)C(O)C(O)C1OC1OCC(O)C(O)C1O (stereo partly specified),5.56% [at 11.6 µM]
8,CCOC(=O)CNC(=O)[C@@H]1CCCN1C(=O)Cc1ccccc1 (PhAc-Pro-Gly-OEt),8.67%
9,C/C(=C\CC[C@H](CO)[C@@H]1CC[C@]2(C)C3=C(CC[C@@]12C)[C@@]1(C)CCC(=O)C(C)(C)C1CC3)C(=O)O (stereo partly specified),-0.757% [at 25.3 µM]
10,C=C1CCC2C(C)(C)CCC[C@]2(C)[C@H]1CC/C(C)=C/C(=O)O (stereo partly specified),1.83%
11,COCC1OC(OC(C)(C)C2CCC3(C)C=C(C4CCC5C4(C)CC(O)C4OC(C(C)(C)O)CCC45C)CCC3O2)C(NC(C)=O)C(O)C1O (stereo unspecified),-2.27% [at 25.3 µM]
12,C=C1CCC2[C@](C)(CCC[C@]2(C)C(=O)O)[C@H]1CC/C(C)=C/C(=O)OC (stereo partly specified),-0.299% [at 38.5 µM]
13,COC(=O)c1c(CC=C(C)C)c(OC2OC(CO)C(O)C(O)C2O)c2ccccc2c1OC1OC(CO)C(O)C(O)C1O (stereo unspecified),0.606% [at 25.3 µM]
14,O=C(Cc1ccccc1)OC[C@H]1O[C@H](O[C@H]2O[C@H](CO)[C@@H](O)[C@H](O)[C@H]2O)[C@H](O)[C@@H](O)[C@@H]1O,4.4% [at 25.3 µM]
15,CC1=C2C[C@H]3OC(=O)[C@H](O)[C@@]4(O)[C@@H](C)[C@@H](O)[C@H](O)C([C@@]2(C)[C@H](O)[C@@H](O)C1)[C@@]34C (stereo partly specified),-3.15% [at 38.5 µM]
16,CC1CC(=O)C2=C(O1)OC1(C)CCC3C(C)(C)C4OC4C(=O)C3(C)C1C2 (stereo unspecified),4.29% [at 38.5 µM]
17,COc1ccnc(CCc2nc3ncccc3[nH]2)c1,0.942%
18,C/C(=C/CO)CC[C@H]1[C@]2(C)C[C@H](O)CC(C)(C)[C@H]2CC[C@]1(C)O,-3.16% [at 38.5 µM]
19,COc1c2c(c(C)c3c1C(=O)OC3)OC1(C)CC(O)C34OC(O)(CCC3(C)C1C2)OC4(C)C (stereo unspecified),-4.03% [at 25.3 µM]
20,COC(=O)[C@]1(Cc2ccc(O)c(CC=C(C)C)c2)OC(=O)C(O)=C1c1ccc(O)cc1,0.599% [at 25.3 µM]

row,SMILES,"activity change, negative = cytotoxicity"
1,COc1cnc(-c2ccc(Cn3c(CC(C)(C)C(=O)O)c(SC(C)(C)C)c4cc(OC[C@@H]5Cc6ccccc6N5C(C)=O)ccc43)cc2)nc1,10.5% [at 38.5 µM]
2,CCC(C)C(=O)O[C@H]1C[C@](C)(O)[C@]23OC(C)(C)[C@H](C[C@H](OC(=O)c4ccccc4)[C@]2(COC(C)=O)[C@H]1OC(=O)C(C)CC)[C@H]3OC(C)=O (stereo partly specified),4.99% [at 25.3 µM]
3,CC1CC2(O)OC(=O)C3=C2C(CCC3)[C@@]12C[C@@H](c1ccoc1)OC2=O (stereo partly specified),-3.43% [at 38.5 µM]
4,COc1cc(C(C)=O)ccc1O[C@@H]1O[C@H](CO)[C@@H](O)[C@H](O)[C@H]1O,7.58% [at 38.5 µM]
5,COC(=O)C1=COC(OC2OC(CO)C(O)C(O)C2O)C2C(C)C(OC(C)=O)C(OC(=O)c3ccccc3)C12 (stereo unspecified),1.54% [at 25.3 µM]
6,COc1ccnc2[nH]cc(C(=O)C(=O)N3CCN(C(=O)c4ccccc4)CC3C)c12 (stereo unspecified),-0.989%
7,C[C@@H]1O[C@@H](O[C@H]2[C@H](O)[C@@H](O)[C@H](OC[C@H]3O[C@@H](OC(=O)[C@]45CCC(C)(C)C[C@H]4C4=CCC6[C@@]7(C)C[C@@H](O)[C@H](O)[C@@](C)(CO)C7[C@H](O)C[C@@]6(C)[C@]4(C)CC5)[C@H](O)[C@@H](O)[C@@H]3O)O[C@@H]2CO)[C@H](O)[C@H](O)[C@H]1O (stereo partly specified),-3.2% [at 11.6 µM]
8,O=C(CC1CC(c2ccc(F)cc2F)=NO1)N1CCOCC1 (stereo unspecified),-10.9%
9,COC(=O)C1=CO[C@@H](O[C@@H]2O[C@H](CO)[C@@H](O)[C@H](O)[C@H]2O)[C@@H]2[C@@H](C(=O)O)CC[C@H]12,0.291% [at 25.3 µM]
10,C[C@@H]1O[C@@H](OC2C(CO)OC(OCC3OC(OC(=O)[C@]45CCC(C)(C)CC4C4=CCC6[C@@]7(C)CC[C@@H](O)[C@](C)(C(=O)O)C7CC[C@@]6(C)[C@]4(C)CC5)C(O)C(O)C3O)C(O)C2O)[C@H](O)[C@H](O)[C@H]1O (stereo partly specified),6.16% [at 11.6 µM]
11,OC[C@H]1O[C@@H](OC[C@H]2O[C@@H](OCc3ccccc3)[C@H](O)[C@@H](O)[C@@H]2O)[C@H](O)[C@@H](O)[C@@H]1O,-0.228% [at 25.3 µM]
12,COC1OC(O)C2(CCC3(O2)C(C)CC2OC(=O)C4(C)CCCC3(C)C24)C1O (stereo unspecified),-10.9% [at 38.5 µM]
13,C=C1C(OC(C)=O)C(=O)C2C(C)(C)C(O)CCC2(C)C1CC(OC(C)=O)/C(C)=C/COC(C)=O (stereo unspecified),-2.06% [at 25.3 µM]
14,C/C(=C\CO)CC/C=C(\C)C(=O)O[C@@H]1O[C@H](CO)[C@@H](O)[C@H](O)[C@H]1O,5.72% [at 38.5 µM]
15,CC(=O)c1c(C)cccc1O[C@@H]1O[C@H](CO)[C@@H](O)[C@H](O)[C@H]1O,4.19% [at 38.5 µM]
16,CC(=O)O[C@@H]1C=C2[C@H](CC[C@@]3(C)[C@@]2(O)CC[C@H]2Cc4c([nH]c5ccccc45)[C@@]23C)O[C@@H]1C(C)(C)O,3.05% [at 25.3 µM]
17,C=CC1(C)CC=C2C(CCC3C(C)(C(=O)O)CCCC23C)C1 (stereo unspecified),3.85%
18,CC(C)c1ccc2c(c1)C(=O)CC1C(C)(C(=O)O)CCCC21C (stereo unspecified),-0.162% [at 38.5 µM]
19,CC(C)CC(=O)O[C@@H]1O[C@H](CO)[C@@H](O[C@H]2O[C@H](C)[C@@H](N[C@H]3C=C(CO)[C@@H](O[C@H]4O[C@H](CO)[C@@H](O[C@H]5O[C@H](CO)[C@@H](O[C@H]6O[C@H](CO)[C@@H](O)[C@H](O)[C@H]6O)[C@H](O)[C@H]5O)[C@H](O)[C@H]4O)[C@H](O)[C@H]3O)[C@H](O)[C@H]2O)[C@H](O)[C@H]1O,2.23% [at 11.6 µM]
